Compounds with a hit are over-represented: about 1.5% of the library has one in this group of screens.
MRP resist rev: MRP-mediated drug resistance reversal; AID 602; differential viability (reversal), % at 10 µM; H69AR cells + 2 uM doxorubicin, CellTiter-Glo, 72 h; hit rate 0.04% among 85,000;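 active = viability drop by adding the cancer drug above about 55%, with treated viability meeting a 40% cutoff, limit read from the data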;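 also: larger differential means the compound sensitizes cells more to doxorubicin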
MRP1 act: activates MRP-1. H69AR cells + doxorubicin, viability rescue, CellTiter-Glo. viability increase, % at 10 µM. hit rate 0.61% among 140,000. AID 799;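 active = viability gain under doxorubicin at or above a set limit, the compound median plus 3 SD, cut at about 4.7% in these data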;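 also: MRP-1 overexpressing cells given doxorubicin 25 µM after compound pretreatment; 18-22 h compound pretreatment then 72 h with doxorubicin before readout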
Mac1 fbg inh: inhibitors of human CD11b/CD18 binding to fibrinogen; inhibition, % at 10 µM; P05107+P11215; K562 CD11b/CD18 adhesion to fibrinogen, ATPlite luminescence; Mn2+ added to activate the integrin; hit rate 0.54% among 93,000;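 active = primary inhibition of 50% or more at 10 µM, then 40% or more on retest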
Mac1 fbg enh: increases human CD11b/CD18 adhesion to fibrinogen; K562 CD11b/CD18 adhesion to fibrinogen, ATPlite luminescence; activation, % at 10 µM; hit rate 0.07% among 93,000;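 active = 10 µM primary screen giving 50% or more activity, confirmed by 40% or more on retest at that dose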
FAK inh: FAK (human) kinase inhibition | Q05397 | biochemical FAK kinase activity assay | inhibition, %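 (tested at 7 µM)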 | hit rate 0.84% among 97,000 | AID 727; in the data active = inhibition above about 19%
Target sequence (Q05397 whole entry, looked up): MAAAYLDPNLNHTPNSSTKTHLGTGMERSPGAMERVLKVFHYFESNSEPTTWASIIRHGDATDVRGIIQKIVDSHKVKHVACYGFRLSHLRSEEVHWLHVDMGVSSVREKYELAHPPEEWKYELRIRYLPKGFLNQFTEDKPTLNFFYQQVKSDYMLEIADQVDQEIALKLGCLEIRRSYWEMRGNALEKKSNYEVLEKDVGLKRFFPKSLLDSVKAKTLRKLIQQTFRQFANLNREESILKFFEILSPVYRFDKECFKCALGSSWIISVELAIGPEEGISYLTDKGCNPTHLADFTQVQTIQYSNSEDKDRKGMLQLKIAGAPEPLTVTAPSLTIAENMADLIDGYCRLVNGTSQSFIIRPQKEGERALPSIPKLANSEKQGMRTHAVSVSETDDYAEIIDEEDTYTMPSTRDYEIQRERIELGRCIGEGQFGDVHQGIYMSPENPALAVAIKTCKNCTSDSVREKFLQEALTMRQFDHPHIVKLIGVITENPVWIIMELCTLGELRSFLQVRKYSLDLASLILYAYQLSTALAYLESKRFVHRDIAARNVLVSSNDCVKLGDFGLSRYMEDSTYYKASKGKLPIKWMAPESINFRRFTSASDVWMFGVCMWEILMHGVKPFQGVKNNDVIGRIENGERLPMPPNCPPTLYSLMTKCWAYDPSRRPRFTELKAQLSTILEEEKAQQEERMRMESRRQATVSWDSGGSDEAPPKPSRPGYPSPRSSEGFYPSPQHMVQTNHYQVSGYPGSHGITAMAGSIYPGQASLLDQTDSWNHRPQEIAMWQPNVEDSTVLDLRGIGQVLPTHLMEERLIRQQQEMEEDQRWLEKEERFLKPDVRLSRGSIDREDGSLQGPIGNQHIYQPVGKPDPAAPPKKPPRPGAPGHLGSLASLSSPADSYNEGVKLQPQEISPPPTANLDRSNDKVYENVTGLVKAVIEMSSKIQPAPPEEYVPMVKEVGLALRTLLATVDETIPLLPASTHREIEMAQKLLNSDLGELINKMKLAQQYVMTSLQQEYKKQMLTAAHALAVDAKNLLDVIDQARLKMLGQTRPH
Phagocytosis inh: macrophage phagocytosis inhibition; J774A.1 macrophage IgG-bead phagocytosis, imaging; AID 1029; inhibition, % at 5 µM; hit rate 0.07% among 110,000;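 active = inhibition above the mean of the plate negative controls plus 5 SD, cut at about 13% in these data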;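 also: phagocytic index as fraction of beads internalized from green versus red external bead signal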
Numbers stand for hits; – = inactive; · = not tested or not shown; [ ] = dose if it differs, or a comment.

SMILES	MRP resist rev	MRP1 act	Mac1 fbg inh	Mac1 fbg enh	FAK inh	Phagocytosis inh
Cc1ccc(C(=O)CSc2nnc(COc3cccc(C)c3)o2)cc1	92	–	–	–	–	–
O=C(NNC1=C(C(=O)C(F)(F)F)CCC1)c1ccc(Br)cc1	–	–	97	–	–	·
Cn1nnnc1SCCNC/C=C/c1ccccc1	–	–	–	–	–	–
Cc1ccccc1Nc1cc2ccccc2c(=O)[nH]1	·	–	–	–	·	–
Cc1cccc(Oc2coc3cc(OC(=O)c4cc5ccccc5oc4=O)ccc3c2=O)c1	·	–	–	53	–	·
COc1ccc2c(c1)-c1c(ssc1=S)C(C)(C)N2C(=O)CSC1=NCCS1	·	–	–	–	–	–
Nc1c2c(nc3ccn(-c4ccccc4)c(=O)c13)CCCCC2	–	4.9	–	–	–	–
O=C(Nc1ccc2c(c1)oc1ccccc12)c1ccc2c(c1)OCO2	–	–	–	–	–	–
O=C(Cc1csc(N2CCOCC2)n1)N/N=C/c1ccc(Cl)cc1Cl	·	–	55	–	–	–
CCNC(=S)NNC(=O)c1cc(-c2cccc(C)c2)nc2ccccc12	·	–	60	–	–	–
CCOc1ccccc1C(=O)OCC(=O)Nc1ccc(OC(F)F)cc1	·	14	–	–	–	–
Cc1ccc2cc(/C=N/NC(=O)CN3CCOCC3)c(Cl)nc2c1	·	–	–	–	–	–
Cc1sc2ncnc(N3CCCCC3)c2c1C	–	–	–	–	–	–
CC(C)OC(=O)CSc1nnc2n1C(C)(C)Cc1ccccc1-2	·	181	–	–	–	–
COC(=O)c1sc2nc3c(cc2c1N)C(=O)CC(C)(C)C3	–	–	–	–	–	–
CCOC(=O)Cc1csc(NC(=S)NC(=O)C(C)(C)C)n1	·	13	·	·	·	–
Cc1cc2nc(/N=C(\N)NC(=O)N3c4ccccc4Sc4ccccc43)nc(C)c2cc1C	·	12	·	·	·	·
COc1ccccc1/C=C1\NC(=S)N(CC2CCCO2)C1=O (centres undefined)	·	–	–	–	–	–
Cc1cc(C)c(NC(=O)c2sc3nc4c(cc3c2N)C(=O)CC(C)(C)C4)c(C)c1	·	5.4	·	·	·	–
C=CCn1c(-c2cccn(Cc3ccc(Cl)cc3Cl)c2=O)n[nH]c1=S	·	–	·	·	–	·
Cc1ccc2c(C)nc(/N=C(\N)NC(=O)N3c4ccccc4Sc4ccccc43)nc2c1	·	11	·	·	·	–
Cc1nnc2sc(-c3ccc(NC(=O)c4ccc(-c5ccc(Br)cc5)o4)cc3)nn12	–	·	·	·	21	·
Cn1nc(C(C)(C)C)cc1C(=O)NCc1ccc(N2CCCC2=O)cc1	–	–	84	–	·	–
CNc1ccccc(-c2ccc3cc4c(cc3n2)OCO4)c1=O	·	–	·	·	·	–
COc1ccc(OCc2nn3c(-c4ccco4)nnc3s2)cc1	–	–	–	–	–	–
SMILES	MRP resist rev	MRP1 act	Mac1 fbg inh	Mac1 fbg enh	FAK inh	Phagocytosis inh
Cc1ccc(-c2nc(-c3ccccn3)no2)cc1Cl	–	–	71	–	–	–
CCCC(=O)NC(=S)Nc1ccc(C(C)=O)cc1	·	11	·	·	·	–
O=C(CSc1ncn[nH]1)NC12CC3CC(CC(C3)C1)C2	–	5.1	–	–	–	·
CCOc1ccc2nc(NC3=NC(C)(C)C=C(C)N3)nc(C)c2c1	·	–	–	–	–	–
Cc1nnc(SCC(=O)Nc2ccc(Cl)cn2)s1	·	–	·	·	·	–
Cc1ccc2nc(C)c(C(=O)N/N=C/c3ccccc3[N+](=O)[O-])cc2c1	·	–	·	·	·	–
O=S(=O)(c1ccccc1Cl)N1CCCC1c1nc(-c2ccc(Cl)cc2)no1 (centres undefined)	·	–	–	–	–	–
COc1cc(/C=C2\OC(=O)c3c(OC)cccc32)ccc1O	·	–	–	–	–	–
Cc1ccc(C(=O)c2c(NC(=O)c3cccnc3)sc3c2CCCC3)cc1	·	–	–	–	–	–
O=C(COC(=O)c1ccccc1OCC(=O)Nc1ccc(Br)cc1)Nc1ccccc1	·	–	·	·	·	–
CCOC(=O)c1cn(-c2nc(-c3ccc(Cl)c(Cl)c3)cs2)c2c(F)c(N3CCOCC3)c(F)cc2c1=O	·	–	–	52	–	–
CCOC(=O)C1CCN(S(=O)(=O)C(F)(F)c2nc3ccccc3s2)CC1	–	–	–	–	–	–
Cc1ccc(-c2nc(-c3ccccn3)no2)cc1	·	–	91	–	–	–
CC(C)Cc1nnc(NC(=O)CSc2ncn[nH]2)s1	–	5.3	·	·	–	·
O=C(COC(=O)Cc1ccsc1)Nc1ccc(Cl)c(S(=O)(=O)N2CCOCC2)c1	·	–	·	·	·	–
CCOc1ccc2c(c1)-c1c(ssc1=S)C(C)(C)N2C(=O)c1ccco1	·	–	·	·	·	91[artifact]
COc1cc(CNC(=O)c2cccc(COc3ccc(Cl)cc3)c2)cc(OC)c1	·	4.8	–	–	·	–
O=C(NC(=S)Nc1ccccn1)c1cc(-c2ccccc2)nc2ccccc12	·	7.5	·	·	·	–
Clc1ccc(OCCN2CCN(c3ncnc4sccc34)CC2)cc1	·	–	99	–	·	–
CC1(C)CC(=O)c2sc(NC(=O)c3ccc4ncsc4c3)nc2C1	–	–	–	–	–	–
Cc1ccc(OCc2nnc(SCC(=O)N3c4ccccc4Sc4ccc(Cl)cc43)o2)cc1	·	11	·	·	·	–
Cc1ccc(-c2nc(N/N=C/c3ccncc3)c3ccccc3n2)cc1	–	–	103	–	–	–
Cc1ccc2nc(/N=C(\N)NC(=O)N3c4ccccc4Sc4ccccc43)nc(C)c2c1	·	8.7	–	–	·	–
c1ccc(-c2ccc(-c3nc(-c4ccccn4)no3)cc2)cc1	–	–	–	–	–	–
CCOC(=O)c1c(NC(=O)CSc2nncn2C)sc(C)c1C	–	–	–	–	–	–
SMILES	MRP resist rev	MRP1 act	Mac1 fbg inh	Mac1 fbg enh	FAK inh	Phagocytosis inh
Clc1cccc(-c2nc(-c3ccccn3)no2)c1	–	–	–	–	–	–
CCOC(=O)C1CCN(C(=O)COc2ccc(S(=O)(=O)NC(C)(C)C)cc2)CC1	–	–	–	–	–	–
Cc1ccc(OCCN2CCN(c3ncnc4sc(C)c(C)c34)CC2)cc1	–	–	97	–	–	–
Nc1c2c(nc3ccn(Cc4ccccc4)c(=O)c13)CCC2	–	–	–	–	–	–
CCCN1C2=NCCN2c2cc(C)c(C)cc21	·	–	–	–	–	–
Cc1ccccc1NC(=O)C1CCN(c2cc(-c3ccccc3)nc3ncnn23)CC1	–	–	·	·	–	·
Cc1ccccc1-c1noc(-c2ccc(O)cc2)n1	–	–	74	–	–	–
Cc1nc(/N=C(\N)Nc2ccccc2)nc2ccccc12	–	–	–	–	–	·
COc1ccccc1OCc1ccc(C(=O)n2nc(C)c(Cl)c2C)o1	–	–	–	–	–	–
COc1ccc(OCc2nnc(SCC(=O)N3c4ccccc4Sc4ccc(Cl)cc43)o2)cc1	·	15	·	·	–	·
Cc1cc(NS(=O)(=O)c2ccc(Nc3nc(-c4sc(NC(=O)c5ccccc5)nc4C)cs3)cc2)no1	–	–	79	–	–	–
N/C(Cc1cccs1)=N\OC(=O)COc1ccc(Br)cc1	–	5.3	–	–	–	–
CC(=O)Nn1c(-c2ccccc2)cc2ccccc21	–	–	–	–	–	–
O=S(=O)(Nc1nc2ccccc2s1)c1ccc(Cl)s1	–	–	74	–	–	–
